# “And” between values parts separate entries of the source, which are not always exact repeats. Equal entries are not always repeated. Inconclusive results are not listed. The source made the active and inactive calls. Unless noted, no stated cut-off is given here; in the data, active means inhibition above about 80%; inactive means the rest.
# What was measured:
# [1] = JHH-DIPG-1 glioma cell viability, MIPE5.0 library, CellTiter-Glo luminescence, qHTS (AID 1347067; cut-off not given, nearly all actives have AC50 up to about 26 µM;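 further: cells exposed to compound for 48 hours before readout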); settings: JHH-DIPG-1 glioma viability, CellTiter-Glo ATP luminescence
# [2] = SU-DIPG-XXV glioma cell viability, MIPE5.0 library, qHTS (AID 1347068; cut-off not given, nearly all actives have IC50 up to about 30 µM)
# [3] = sensitizers of A549 cells to miR-34 induction, primary screen, imaging, A549 dox-inducible miR-34, nuclei and caspase counts (AID 1347080;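 active means compounds whose cell count with miR-34 switched on is under 0.7 times the count with it off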); settings: A549 miR-34 inducible, Hoechst nuclei count, 48 h
# [4] = survival rescue of mitochondrial mutant cells in low glucose, primary screen, MELAS cybrids, Rieske KO mouse fibroblasts, CellTiter-Glo (AID 1508586;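 active means mean z-score across replicates of 1.96 or higher in either the MELAS or the Rieske mutant cell line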;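 further: z relative to plate mean and SD of compound and empty wells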)
# [5] = LFS_MB_P medulloblastoma growth inhibition, cell-based, chromothripsis tumors, cisplatin or BGB combos (AID 1671449); settings: LFS_MB_P medulloblastoma cells;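 further: cells exposed for 96 hours; 0% = vehicle DMSO and 100% = killing by high DMSO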
# [6] = HDN33 neuroblastoma growth inhibition, cell-based, chromothripsis tumors, cisplatin or BGB combos (AID 1671450); settings: HDN33 neuroblastoma cells, stronger effect = higher value;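 further: cells exposed to compound for four days; 0% = vehicle DMSO and 100% = cell killing by high DMSO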
# [7] = ICB984 medulloblastoma cell growth inhibition, synergistic combos for chromothripsis tumors, cisplatin or BGB combos (AID 1671451; call rule not given here;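 further: cells exposed for 96 hours before readout; 0% = vehicle DMSO and 100% = killing by high DMSO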); settings: ICB984 medulloblastoma cells, drug combinations, stronger effect = higher value
# [8] = LFS_MB_1R medulloblastoma cell growth inhibition, synergistic combos for chromothripsis tumors, cisplatin or BGB combos (AID 1671452); settings: LFS_MB_1R medulloblastoma cells, stronger effect = higher value;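 further: cells exposed for 96 hours before readout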
# [9] = HTB85 osteosarcoma cell growth inhibition, synergistic combos for chromothripsis tumors, BGB or cisplatin IC20 combos (AID 1671453); settings: HTB85 osteosarcoma cells, drug combinations, stronger effect = higher value;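 further: cells exposed for 96 hours before readout; 0% = vehicle DMSO and 100% = high DMSO killing control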
# [10] = CRL2098 osteosarcoma cell growth inhibition, synergistic combos for chromothripsis tumors, BGB or cisplatin IC20 combos (AID 1671454); settings: CRL2098 osteosarcoma cells, drug combinations, stronger effect = higher value;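 further: cells exposed for 96 h before readout; 0% = vehicle DMSO and 100% = killing by high DMSO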
# [11] = HD-MB03 medulloblastoma cell growth inhibition, synergistic combos for chromothripsis tumors, BGB or cisplatin IC20 combos (AID 1671455; in the data active means inhibition above about 83%;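 further: 0% = vehicle DMSO and 100% = high DMSO as cytotoxic control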); settings: HD-MB03 medulloblastoma cells, stronger effect = higher value
# [12] = UWB1.289 ovarian carcinoma cell growth inhibition, synergistic combos for chromothripsis tumors, BGB or cisplatin combos (AID 1671456); settings: UWB1.289 ovarian carcinoma cells, stronger effect = higher value;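 further: cells exposed to compound for four days; 0% = vehicle DMSO and 100% = killing by high DMSO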
# [13] = LFS_MB_2R medulloblastoma cell growth inhibition, synergistic combos for chromothripsis tumors, cisplatin combos (AID 1671457); settings: LFS_MB_2R medulloblastoma cells, stronger effect = higher value;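 further: cells exposed to compound for four days before readout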
# [14] = MDA-MB-436 breast carcinoma cell growth inhibition, synergistic combos for chromothripsis tumors, BGB or cisplatin combos (AID 1671458; call rule not given here;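 further: cells exposed for 96 hours; 0% = vehicle DMSO and 100% = killing by high DMSO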); settings: MDA-MB-436 breast carcinoma growth inhibition, drug combinations, stronger effect = higher value
# [15] = UWB1.289_BRCA1 ovarian cancer growth, cell-based, BGB or cisplatin combinations (AID 1671459); settings: UWB1.289 BRCA1 ovarian carcinoma, drug combinations, stronger effect = higher value
# [16] = human astrocyte viability loss, single and combined drugs, cytotoxicity control for chromothriptic childhood tumor combination screen, cell-based, BGB or cisplatin IC20 combos (AID 1671460); settings: Human astrocytes, drug combinations, stronger effect = higher value;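 further: cells exposed to compounds for 96 hours before viability readout; 0% = vehicle and 100% = killing control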
# [17] = growth inhibition of BT084 medulloblastoma cells, cell-based, ICGC_MB145, cisplatin and BGB IC40 combos (AID 1671461); settings: drug combinations, stronger effect = higher value;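 further: cells exposed to drugs for 96 hours; 0% = vehicle DMSO and 100% = high DMSO full killing control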
# [18] = growth inhibition of RCMB18 medulloblastoma cells, cell-based, cisplatin and BGB IC40 combos (AID 1671462); settings: stronger effect = higher value;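 further: cells exposed to compound for four days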
# [19] = growth inhibition of CRL1545 osteosarcoma cells, cell-based, cisplatin and BGB IC20 combos (AID 1671464); settings: stronger effect = higher value;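 further: cells exposed to compound for 96 hours before readout; 0% = vehicle DMSO and 100% = high DMSO killing control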
# [20] = SU-DIPG-VI glioma cell viability, MIPE4.0 library, CellTiter-Glo luminescence, qHTS (AID 1347066; cut-off not given, nearly all actives have AC50 up to about 30 µM;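 further: cells exposed to compound for 48 hours before readout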); settings: CellTiter-Glo ATP luminescence
# [21] = measured here: combination with BGB IC40, at 0.05 µM
# [22] = measured here: with BGB IC20 combination, at 0.5 µM
# [23] = measured here: with cisplatin IC20 combination, at 0.5 µM
# [24] = measured here: combination with cisplatin, at 0.5 µM
# [25] = measured here: combination with cisplatin, at 5 µM
structure (smiles),measurement,setting,value
Nc1nc(F)nc2c1ncn2C1OC(COP(=O)(O)O)C(O)C1O (stereo not given),outcome,[1],inactive
same,outcome,[2],inactive
same,fold change,"[3]; stronger effect = lower value, cell number ratio, induced over uninduced",0.831 (inactive)
same,fold change,[3]; measured here: relative caspase fold change +Dox/-Dox,1.44
same,cell count,"[3]; measured here: total cells with miR-34 induction, stronger effect = lower value",1120
same,cell count,[3]; measured here: total cells without miR-34 induction,1350
same,z-score,"[4]; MELAS cybrid survival, CellTiter-Glo 48 h, stronger effect = higher value",1.34 (inactive)
same,z-score,"[4]; Rieske KO mouse fibroblast survival, CellTiter-Glo 72 h",0.326
same,inhibition,"[5]; at 0.5 µM, stronger effect = higher value",-6.1% (inactive) and -16% (inactive)
same,inhibition,"[5]; measured here: combination with BGB IC20, at 0.005 µM",-22.8% and 0.183%
same,inhibition,"[5]; measured here: combination with BGB IC40, at 0.005 µM",-34.6% and 88.8%
same,inhibition,[5]; [21],-38.1% and -2.46%
same,inhibition,"[5]; measured here: combination with cisplatin, at 0.5 µM, stronger effect = higher value",-18.5% and -25%
same,inhibition,"[5]; measured here: combination with cisplatin, at 5 µM, stronger effect = higher value",-36% and -9.03%
same,inhibition,"[6]; BGB combo, at 5 µM",8.47% and 22.7%
same,inhibition,[6]; at 0.5 µM,-18.9% (inactive) and 5.11% (inactive)
same,inhibition,"[6]; cisplatin combo, at 5 µM",34% and 24.2%
same,inhibition,[6]; [22],-23% and -1.08%
same,inhibition,[6]; [23],-13.9% and 12.9%
same,inhibition,"[6]; single agent, at 5 µM",32.2% and 15.4%
same,inhibition,"[7]; BGB IC20 combo, at 0.005 µM",-19.2% and -1.57%
same,inhibition,"[7]; BGB IC40 combo, at 0.005 µM",-13.6% and -18.3%
same,inhibition,"[7]; BGB IC40 combo, at 0.05 µM",-31.2% and -1.01%
same,inhibition,[7]; at 0.5 µM,-29.2% (inactive) and -28.4% (inactive)
same,inhibition,"[7]; cisplatin combo, at 0.05 µM",-35.9% and -6.12%
same,inhibition,"[7]; cisplatin combo, at 0.5 µM",-20.9% and -39.7%
same,inhibition,"[7]; cisplatin combo, at 5 µM",-37.1% and 11.4%
same,inhibition,"[7]; measured here: 5 uM single agent, at 5 µM",0.546% and -0.896%
same,inhibition,[8]; at 0.5 µM,-6.95% (inactive) and -19.6% (inactive)
same,inhibition,[8]; [21],-26.6% and -4.09%
same,inhibition,[8]; [24],-0.649% and -47.1%
same,inhibition,[8]; [25],-27.4% and 0.798%
same,inhibition,[9]; at 0.5 µM,-3.37% (inactive) and -4.43% (inactive)
same,inhibition,"[9]; measured here: with BGB IC20, at 0.5 µM",-4.86% and 13.2%
same,inhibition,"[9]; measured here: with BGB IC20, at 5 µM",45.3% and 42.7%
same,inhibition,"[9]; measured here: with cisplatin IC20, at 0.5 µM",-6.04% and -18.8%
same,inhibition,"[9]; measured here: with cisplatin IC20, at 5 µM",12.2% and 45.7%
same,inhibition,"[9]; single agent, at 5 µM",36% and 50.6%
same,inhibition,[10]; at 0.5 µM,89.7% (active) and 91.2% (active)
same,inhibition,"[10]; measured here: combination with BGB at IC20, at 0.5 µM",89.6% and 91.3%
same,inhibition,"[10]; measured here: combination with cisplatin at IC20, at 0.5 µM",88.8% and 92.6%
same,inhibition,[11]; at 0.5 µM,-9.66% (inactive) and -9.92% (inactive)
same,inhibition,"[11]; measured here: combo with BGB at IC20, at 0.5 µM",-18.1% and -5.96%
same,inhibition,"[11]; measured here: combo with cisplatin at IC20, at 0.5 µM",-7.22% and -17%
same,inhibition,[12]; at 0.5 µM,0.55% (inactive) and 0.43% (inactive)
same,inhibition,"[12]; measured here: inhibition with BGB combination, at 0.05 µM",-14.7% and -18.8%
same,inhibition,"[12]; measured here: inhibition with cisplatin combination, at 0.05 µM",7.04% and -2.8%
same,inhibition,[13]; at 0.5 µM,-15.7% (inactive) and -21.8% (inactive)
same,inhibition,[13]; [24],-20.2% and -35.8%
same,inhibition,[13]; [25],-11.6% and -19.4%
same,inhibition,[14]; at 0.5 µM,-9.15% (inactive) and -15.9% (inactive)
same,inhibition,"[14]; measured here: BGB combination, at 0.5 µM",-8.11% and -21.9%
same,inhibition,"[14]; measured here: BGB combination, at 5 µM",-2.69% and -3.01%
same,inhibition,"[14]; measured here: cisplatin combination, at 0.5 µM",-21.1% and -19.1%
same,inhibition,"[14]; measured here: cisplatin combination, at 5 µM",-5.75% and -5.25%
same,inhibition,"[15]; BGB combination, concentration series, at 5 µM",11.6% and 15.8%
same,inhibition,[15]; at 0.5 µM,-0.02% (inactive) and -0.87% (inactive)
same,inhibition,"[15]; cisplatin combination, concentration series, at 5 µM",11.9% and 23.4%
same,inhibition,[16]; at 0.5 µM,1.35% (inactive) and 3.3% (inactive)
same,inhibition,"[16]; measured here: combo with BGB IC20, at 0.5 µM",-1.03% and 7.99%
same,inhibition,"[16]; measured here: combo with cisplatin IC20, at 0.5 µM",-5.99% and 1.9%
same,inhibition,[17]; at 0.5 µM,-11.5% (inactive) and -3.83% (inactive)
same,inhibition,"[17]; cisplatin combination, at 0.5 µM",-36% and -5.18%
same,inhibition,"[17]; cisplatin combination, at 5 µM",4.67% and -96.3%
same,inhibition,"[17]; measured here: BGB IC40 combination 0.05 uM, at 0.05 µM",-40.8% and -7.89%
same,inhibition,"[17]; single agent, at 5 µM",-1.22% and 8.96%
same,inhibition,[18]; at 0.5 µM,-12.8% (inactive) and -10.2% (inactive)
same,inhibition,"[18]; cisplatin combo, at 5 µM",18.6% and -15.8%
same,inhibition,"[18]; measured here: BGB IC40 combination, at 0.05 µM",-56.2% and -25.6%
same,inhibition,[18]; [24],24.5% and -1.4%
same,inhibition,"[18]; single agent, at 5 µM",-15.5% and 3.22%
same,inhibition,[19]; at 0.5 µM,-20.4% (inactive) and 8.11% (inactive)
same,inhibition,[19]; [22],-8.22% and 10.3%
same,inhibition,[19]; [23],-28.6% and 5.54%
same,inhibition,"[19]; single agent, at 0.05 µM",18.9% and -12.8%
same,inhibition,"[19]; single agent, at 5 µM",-12.4% and -14.9%
COc1ccc2c(c1)C(c1ccc(F)cc1)=C(CN1CCCC1)CO2,outcome,[1],inactive
same,outcome,[2],inactive
CC/C(=C(/c1ccc(/C=C/C(=O)O)cc1)c1ccc2[nH]ncc2c1)c1ccc(F)cc1Cl,AC50,[1],26.3 µM (active)
FC(F)(F)c1ccc(Nc2nc3ccc(Oc4ccnc(-c5ncc(C(F)(F)F)[nH]5)c4)cc3[nH]2)cc1,AC50,[20],20.9 µM (active)
CC1CCN(c2cc(N3CCN(C)CC3)ccc2NC(=O)c2cc(C#N)c[nH]2)CC1,outcome,[20],inactive
same,outcome,[2],inactive
C#CCC(Cc1cnc2nc(N)nc(N)c2n1)c1ccc(C(=O)N[C@@H](CCC(=O)O)C(=O)O)cc1 (stereo not given in full),outcome,[1],inactive
Cn1c(NC[C@@H](N)Cc2ccccc2)nc(-c2ccncc2)c(-c2ccc3ccccc3c2)c1=O,outcome,[2],inactive
Cc1csc(NC(=O)c2sc3nc4c(c(C(F)(F)F)c3c2N)CCC4)n1,outcome,[1],inactive

# From PubChem BioAssay
